Source: PubChem BioAssay (NCI)
About 83,000 compounds went through this panel and 20% of them were active in at least one assay; those are over-represented in the sample as a whole.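 Single-dose data. Exposure time 48 hours. Values below 10 considered active.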 The source made the active and inactive calls.

What was measured:
Experiment in all cases: NCI-60 one-dose screen, 48 h (100 = growth as untreated, 0 = no growth, -100 = all killed)
Conditions in all cases: 10 µM unless noted
NCI-H23 lung = system: NCI-H23 lung
NCI-H226 lung = system: NCI-H226 lung
NCI-H322M lung = system: NCI-H322M lung
HOP-62 NSCLC = system: HOP-62 NSCLC
NCI-H460 lung = system: NCI-H460 lung
HOP-92 NSCLC = system: HOP-92 NSCLC
NCI-H522 lung = system: NCI-H522 lung
A549/ATCC NSCLC = system: A549/ATCC NSCLC
786-0 renal = system: 786-0 renal
COLO 205 colon = system: COLO 205 colon
DU-145 prostate = system: DU-145 prostate
K-562 leukemia = system: K-562 leukemia
MALME-3M melanoma = system: MALME-3M melanoma
MDA-MB-231 breast = system: MDA-MB-231 breast
SF-268 CNS = system: SF-268 CNS
SF-295 CNS = system: SF-295 CNS
SF-539 CNS = system: SF-539 CNS
UACC-257 melanoma = system: UACC-257 melanoma
M14 melanoma = system: M14 melanoma

Measured: growth

CCN(CC)CCCC(C)Nc1c2c(nc3ccc(OC)cc13)CCCC2 (stereo not given)
inactive: NCI-H23 lung 87.7% | NCI-H226 lung 97.3% | NCI-H322M lung 90.6% | HOP-62 NSCLC 87.6% | NCI-H460 lung 92.7% | HOP-92 NSCLC 84.2% | NCI-H522 lung 112% | A549/ATCC NSCLC 108% | 786-0 renal 90.2% | COLO 205 colon 100% | DU-145 prostate 111% | K-562 leukemia 79.9% | MALME-3M melanoma 118% | MDA-MB-231 breast 79.8% | SF-268 CNS 86.2% | SF-295 CNS 78% | SF-539 CNS 89.8% | UACC-257 melanoma 112% | M14 melanoma 100%

CCc1nc(C)cn1C(=O)OCc1nc2nc(Cl)nc(N3CCOCC3)c2[nH]1
inactive: NCI-H23 lung 28.9% | NCI-H322M lung 64.2% | HOP-62 NSCLC 47.9% | NCI-H460 lung 13.9% | A549/ATCC NSCLC 15.1% | SF-295 CNS 79.5%
active: NCI-H226 lung -75% | HOP-92 NSCLC -50.2% | NCI-H522 lung -75.5% | 786-0 renal -77.4% | COLO 205 colon -84.5% | DU-145 prostate -37.3% | K-562 leukemia 1.14% | MALME-3M melanoma -67.8% | MDA-MB-231 breast -42.9% | SF-268 CNS -64% | SF-539 CNS -74.8% | UACC-257 melanoma -80.8% | M14 melanoma -56.8%

COc1ccccc1Nc1cc(O)c2c(=O)cc(-c3ccccc3)oc2c1
active: NCI-H522 lung 7.64%
inactive: NCI-H23 lung 51.5% | NCI-H226 lung 76.8% | NCI-H322M lung 80.1% | HOP-62 NSCLC 35.6% | NCI-H460 lung 11.4% | HOP-92 NSCLC 62.2% | A549/ATCC NSCLC 33.7% | 786-0 renal 49.2% | COLO 205 colon 76.8% | DU-145 prostate 45.6% | K-562 leukemia 11.6% | MALME-3M melanoma 44.1% | MDA-MB-231 breast 39.2% | SF-268 CNS 44.9% | SF-295 CNS 25.9% | SF-539 CNS 28.3% | UACC-257 melanoma 54% | M14 melanoma 20.8%

CN1C2CCC1CN(c1cnc(C(=O)Nc3cc(F)cc4cccnc34)cn1)C2
inactive: NCI-H23 lung 46.8% | NCI-H226 lung 88.9% | NCI-H322M lung 74.6% | HOP-62 NSCLC 88.6% | NCI-H460 lung 83.4% | HOP-92 NSCLC 81.2% | NCI-H522 lung 24.4% | A549/ATCC NSCLC 87.5% | 786-0 renal 51.8% | COLO 205 colon 10.4% | DU-145 prostate 74.6% | K-562 leukemia 15.7% | MALME-3M melanoma 41% | MDA-MB-231 breast 31.4% | SF-268 CNS 85.6% | SF-295 CNS 97.6% | SF-539 CNS 70.4% | UACC-257 melanoma 42.7% | M14 melanoma 54.3%

COc1ccc(-c2nc(N/N=C/c3cccc(O)c3)nc(N3CCOCC3)c2C#N)cc1
inactive: NCI-H23 lung 99.5% | NCI-H226 lung 98.1% | NCI-H322M lung 95% | HOP-62 NSCLC 90.7% | NCI-H460 lung 83.8% | HOP-92 NSCLC 47.7% | NCI-H522 lung 79.1% | A549/ATCC NSCLC 81.7% | 786-0 renal 44.1% | COLO 205 colon 74.1% | DU-145 prostate 56% | K-562 leukemia 58.3% | MALME-3M melanoma 65.9% | MDA-MB-231 breast 74.9% | SF-268 CNS 78.8% | SF-295 CNS 69.7% | SF-539 CNS 54.5% | UACC-257 melanoma 57.9% | M14 melanoma 57.5%

CCCCCCCCCCCCC1CCC/C=C\CCC(=O)O1 (stereo not given)
inactive: NCI-H23 lung 88.6% | NCI-H226 lung 100% | NCI-H322M lung 117% | HOP-62 NSCLC 111% | NCI-H460 lung 104% | HOP-92 NSCLC 111% | NCI-H522 lung 91.8% | A549/ATCC NSCLC 55% | 786-0 renal 95.4% | COLO 205 colon 101% | DU-145 prostate 115% | K-562 leukemia 101% | MALME-3M melanoma 108% | MDA-MB-231 breast 99.3% | SF-268 CNS 101% | SF-295 CNS 103% | SF-539 CNS 104% | UACC-257 melanoma 119% | M14 melanoma 95.2%

CCN1C(=O)N(CC)C2NC(SC)=NC21 (stereo not given)
inactive: NCI-H23 lung 98% | NCI-H226 lung 94.3% | NCI-H322M lung 92.3% | HOP-62 NSCLC 91.8% | NCI-H460 lung 103% | HOP-92 NSCLC 108% | NCI-H522 lung 102% | A549/ATCC NSCLC 103% | 786-0 renal 102% | COLO 205 colon 103% | DU-145 prostate 111% | K-562 leukemia 104% | MALME-3M melanoma 95% | MDA-MB-231 breast 103% | SF-268 CNS 95.3% | SF-295 CNS 101% | SF-539 CNS 98.7% | UACC-257 melanoma 97.8% | M14 melanoma 100%

c1ccc(CCSc2ncnc3nc[nH]c23)cc1
inactive: NCI-H23 lung 96.8% | NCI-H226 lung 86.6% | NCI-H322M lung 113% | HOP-62 NSCLC 103% | NCI-H460 lung 82% | HOP-92 NSCLC 110% | A549/ATCC NSCLC 77.3% | 786-0 renal 102% | COLO 205 colon 90.1% | DU-145 prostate 108% | K-562 leukemia 72.4% | MALME-3M melanoma 106% | MDA-MB-231 breast 85.2% | SF-268 CNS 103% | SF-295 CNS 75.6% | SF-539 CNS 84.8% | UACC-257 melanoma 46.2% | M14 melanoma 97.5%
active: NCI-H522 lung 0.492%

COc1cccc(/C=C2\COc3ccc(-c4ccccc4)cc3C2=O)c1
inactive: NCI-H23 lung 44.9% | NCI-H226 lung 65.7% | NCI-H322M lung 45.4% | NCI-H522 lung 25.2% | A549/ATCC NSCLC 37% | MALME-3M melanoma 101% | MDA-MB-231 breast 32.3% | UACC-257 melanoma 49.2% | M14 melanoma 23.6%
active: HOP-62 NSCLC -32.3% | NCI-H460 lung -22.3% | HOP-92 NSCLC -3.57% | 786-0 renal -45.4% | COLO 205 colon -23.4% | DU-145 prostate -40.2% | K-562 leukemia -2.92% | SF-268 CNS 4.23% | SF-295 CNS -44.8% | SF-539 CNS -29.8%

CCCCCCCCCCCCCCCCCCOc1ccccc1N
inactive: NCI-H23 lung 87.8% | NCI-H226 lung 97.6% | NCI-H322M lung 81.7% | HOP-62 NSCLC 90.9% | NCI-H460 lung 47.6% | HOP-92 NSCLC 78.7% | A549/ATCC NSCLC 25.5% | 786-0 renal 25% | COLO 205 colon 46.3% | DU-145 prostate 62% | K-562 leukemia 86.6% | MALME-3M melanoma 102% | MDA-MB-231 breast 24.7% | SF-268 CNS 56.6% | SF-295 CNS 54.3% | SF-539 CNS 20.5% | UACC-257 melanoma 55.4% | M14 melanoma 72.9%
active: NCI-H522 lung 3.78%

COc1cc2nc(-c3ccc(-c4nn[nH]n4)cc3)[nH]c(=O)c2cc1OC
inactive: NCI-H23 lung 93.7% | NCI-H226 lung 106% | NCI-H322M lung 176% | HOP-62 NSCLC 99.3% | NCI-H460 lung 115% | HOP-92 NSCLC 132% | NCI-H522 lung 96.1% | A549/ATCC NSCLC 30.5% | 786-0 renal 104% | COLO 205 colon 117% | DU-145 prostate 114% | K-562 leukemia 109% | MALME-3M melanoma 215% | MDA-MB-231 breast 119% | SF-268 CNS 99.9% | SF-295 CNS 122% | SF-539 CNS 99.5% | UACC-257 melanoma 122% | M14 melanoma 102%

COc1cc(NCCCN(CC(C)C)CC(C)C)c2ncccc2c1
inactive: NCI-H23 lung 72.9% | NCI-H226 lung 97.8% | NCI-H322M lung 108% | HOP-62 NSCLC 87.6% | NCI-H460 lung 95.2% | HOP-92 NSCLC 84.2% | NCI-H522 lung 73.2% | A549/ATCC NSCLC 80.7% | 786-0 renal 90.7% | COLO 205 colon 90.2% | DU-145 prostate 106% | K-562 leukemia 110% | MALME-3M melanoma 102% | MDA-MB-231 breast 88.7% | SF-268 CNS 89.5% | SF-295 CNS 89.4% | SF-539 CNS 102% | UACC-257 melanoma 90.9% | M14 melanoma 91.4%

COc1ccc(-c2nc(N/N=C/c3c[nH]c4ccccc34)nc(N3CCOCC3)c2C#N)cc1
inactive: NCI-H23 lung 111% | NCI-H226 lung 105% | NCI-H322M lung 94.1% | HOP-62 NSCLC 105% | NCI-H460 lung 82.8% | HOP-92 NSCLC 69.1% | NCI-H522 lung 99.7% | A549/ATCC NSCLC 92.4% | 786-0 renal 45.9% | COLO 205 colon 78.5% | DU-145 prostate 79.7% | K-562 leukemia 38% | MALME-3M melanoma 80.3% | MDA-MB-231 breast 72.4% | SF-268 CNS 95.5% | SF-295 CNS 68.2% | SF-539 CNS 67.6% | UACC-257 melanoma 21.4% | M14 melanoma 88.5%

Fc1ccc2nc3c(cc2c1)CSc1nnc(-c2ccc[nH]c2=S)n1N3
inactive: NCI-H23 lung 92.7% | NCI-H226 lung 93.3% | NCI-H322M lung 106% | HOP-62 NSCLC 93.3% | NCI-H460 lung 105% | HOP-92 NSCLC 78.1% | NCI-H522 lung 86.8% | A549/ATCC NSCLC 108% | 786-0 renal 89.7% | COLO 205 colon 115% | DU-145 prostate 114% | K-562 leukemia 106% | MALME-3M melanoma 112% | MDA-MB-231 breast 94.4% | SF-268 CNS 98.7% | SF-295 CNS 105% | SF-539 CNS 95.7% | UACC-257 melanoma 105% | M14 melanoma 99%

Cn1c(=O)c2[nH]c(CCCc3nc4c([nH]3)c(=O)n(C)c(=O)n4C)nc2n(C)c1=O
inactive: NCI-H23 lung 117% | NCI-H226 lung 105% | NCI-H322M lung 114% | HOP-62 NSCLC 97.4% | NCI-H460 lung 105% | HOP-92 NSCLC 101% | NCI-H522 lung 112% | A549/ATCC NSCLC 105% | 786-0 renal 107% | COLO 205 colon 111% | DU-145 prostate 118% | K-562 leukemia 105% | MALME-3M melanoma 108% | MDA-MB-231 breast 113% | SF-268 CNS 104% | SF-295 CNS 111% | SF-539 CNS 98.9% | UACC-257 melanoma 114% | M14 melanoma 111%
